# GPT2 inhibitor: blocks human glutamate pyruvate transaminase 2; Recombinant GPT2, coupled pyruvate oxidase/HRP Amplex Red fluorescence; Potency, µM (titrated, usually from 57.7 µM), inactives show at the top dose activity change, negative = inhibition, most hits filed as inhibitors; 100,000 tested, 0.25% active; note: % is set by controls: 0 for no effect and ±100 for the full control effect; nearly all actives have a fitted effect of over 60% in size
#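 Recombinant GPT2 (10ng/uL) with 250uM a-KG and 2mM L-alanine, 30 min at room temperature, in HEPES pH 7.5 buffer. Pyruvate detected by pyruvate oxidase/HRP/Amplex Red fluorescence after 30 min in the dark; AOA (50uM) as positive control.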
# hNpr1 antagonist: human Npr1 receptor antagonism; P16066; HEK293 hNpr1 GloSensor cGMP, ANP-stimulated luminescence; Potency, µM (series often up to 46.3 µM), for inactives: at the highest dose activity change, negative = inhibition, usual class: inhibitors; 76,000 tested, 1.6% active; AID 1347048; calls by dose curve; note: % is set by controls: 0 for no effect and ±100 for the full control effect; nearly all actives have a fitted effect of over 60% in size
#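 Compound pre-incubated 30 min at room temperature on GloSensor-loaded HEK293 cells stably carrying hNpr1 and the pGS-40F cGMP biosensor. Stimulation uses hNppA at 0.1 nM final; luminescence is taken at baseline and 20 min post-agonist.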
# FLuc inh-1: inhibitors of firefly (Photinus pyralis) luciferase. Potency, µM (series often up to 115 µM), usual class: inhibitors. P08659. purified P. pyralis luciferase, luminescence, biochemical. 76,000 tested, 2.5% active. AID 1347043; note: % is set by controls: 0 for no effect and ±100 for the full control effect; nearly all actives have a fitted effect of over 65% in size
#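 Luminescence read by CCD imager after adding enzyme (10nM final) to wells holding compound, titrated in qHTS. Substrates 10uM each D-luciferin and ATP; buffer 50mM Tris acetate pH 7.5, 10mM Mg acetate, Tween-20, BSA.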
# HEK cytotox: HEK 293 cell cytotoxicity | AID 1345083 | HEK 293 viability, ATP luminescence (CellTiter-Glo), 48-72 h | 94,000 tested, 6.6% active | Potency, µM (top dose mostly 115 µM), for the others: at the top dose activity change, negative = cytotoxicity, hits mostly inhibitors; note: % is set by controls: 0 for no effect and ±100 for the full control effect; nearly all actives have a fitted effect of over 60% in size
#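 HEK 293 seeded at 250 cells/well receive compound via pintool. After 48 or 72 hr at 37 degree Celsius, 5% CO2 and 95% humidity, CellTiter-Glo is dispensed and luminescence read following 10 min at room temperature.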
# 3T3 cytotox: kills NIH 3T3 cells. NIH 3T3 viability, CellTiter-Glo ATP luminescence, 48-72 h. Potency, µM (series often up to 96.7 µM), for inactives: top-dose activity change, negative = cytotoxicity, most hits filed as inhibitors. 94,000 tested, 4.3% active. AID 1345082; note: % is set by controls: 0 for no effect and ±100 for the full control effect; nearly all actives have a fitted effect of over 55% in size
#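 Cytotoxicity is measured as loss of cellular ATP: NIH 3T3 cells (400/well) are exposed to compound for 48 or 72 hr at 37 °C, then CellTiter-Glo luminescence is imaged after 10 min at room temperature.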
# FLuc SDR no ATP: firefly luciferase binding stabilization, ATP absent; AID 1963318; shares compounds with FLuc inh-1; 1,300 tested, 7.8% active; Potency, µM (top dose mostly 32.7 µM), inactives show top-dose activation (signal gain), hits mostly activators; Purified FLuc-C-HiBiT, Nano-Glo HiBiT luminescence, no ATP; note: nearly all actives have a fitted effect of over 55% in size
# FLuc SDR ATP: stabilizes firefly luciferase with ATP present; shares compounds with FLuc inh-1; purified FLuc-C-HiBiT + ATP, HiBiT complementation luminescence; Potency, µM (doses to about 32.7 µM), inactives show at the top dose activation (gain of signal), usual class: activators; 1,300 tested, 8.7% active; AID 1963319;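 note: signal reports ligand binding via conformational change of the enzyme rather than luciferase catalysis; % of control where 0% means no effect; nearly all actives have a fitted effect of over 55% in size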
# FLuc inh-2: firefly luciferase enzyme inhibition. Potency, µM (top dose mostly 32.7 µM), for inactives: at the highest dose activity change, negative = inhibition, hits mostly inhibitors. purified FLuc-C-HiBiT enzyme, luciferin luminescence. 1,300 tested, 42% active. shares compounds with FLuc inh-1; note: % is set by controls: 0 for no effect and ±100 for the full control effect; nearly all actives have a fitted effect of over 70% in size
# Numbers without * were called inactive; i = inactive; ? = inconclusive; . = no result given; [ ] = dose if it differs, or a comment. The list is not random: actives were taken first. Their share in the collection is about 10%. Unless noted, calls come from the whole dose curve; as a rule, active = well fitted curve in the direction sought with a large enough effect; inconclusive = small, poorly fitted or top-dose-only effect, or another doubt; inactive = no such curve, though single readings can be large; an effect the other way counts as inactive or inconclusive. Potency is the fitted concentration of half-maximal effect.
SMILES,GPT2 inhibitor,hNpr1 antagonist,FLuc inh-1,HEK cytotox,3T3 cytotox,FLuc SDR no ATP,FLuc SDR ATP,FLuc inh-2
CN(C)CCCOCC1(C)COc2ccc(C(=O)N3CCOCC3)cc2N1 (stereo not drawn),-20%[88.5 µM],-1%[70.6 µM],i,4%[172 µM],?,.,.,.
Cc1ccc2nc(-c3ccc(NC(=O)COc4ccccc4C(C)(C)C)cc3)sc2c1,.,.,.,.,.,19%,12%,?
N#Cc1c(-n2ncnc2-c2ccc(Br)cc2)sc2c1CCCCC2,.,.,.,.,.,23%,21%,9.9µM*
COc1cccc(CN2CCc3nc(C(=O)Nc4nc(C)cs4)oc3CC2)c1,-2%[88.5 µM],-20%[70.6 µM],7.1µM*,?,?,?,17%[49.3 µM],?
CCSc1ccc(C(=O)Nc2ccc(-c3nc4ccc(C)cc4s3)cc2)cc1,.,.,.,.,.,14%,8%,-5%
Cc1noc(C)c1Cc1ccc(C(=O)NCCc2noc(-c3ccccc3)n2)o1,1%,.,.,?,?,.,.,.
CCc1ccc(-n2nc(CO)c(C(=O)NC)n2)cc1,.,.,.,.,.,?,19%,?
CC(CCn1cccn1)NC(=O)c1csc2nc(-c3ccc(C(F)(F)F)cc3)cn12 (stereo not drawn),-6%,-27%,13µM*,?,?,17%,12%,9.9µM*
Fc1ccc(Nc2nc(-c3ccccc3)no2)cc1,i,?,3.2µM*,?,?,22%,18%,6.2µM*
COc1ccc(NC(=O)O[C@@H]2CO[C@H]3[C@@H]2OC[C@@H]3Nc2nccc(-c3cccc(C#N)c3)n2)cc1,0%,-1%,i,-26%,-14%,.,.,.
O=C(NCCOc1ccccc1)c1nc2c(o1)CCN(Cc1cccc(F)c1)CC2,1%[88.5 µM],?,i,?,?,.,.,.
Cc1cccc(N2CCN(C(=O)CSCc3ccc(F)cc3)CC2)c1C,.,.,.,.,.,12%,9%,-8%
CN(Cc1ccccn1)Cc1ccccc1C(F)(F)F,i,19%[70.6 µM],i,i,4%[138 µM],.,.,.
COc1ccc(S(=O)(=O)N2CCC(n3cnnc3-c3ccccc3)CC2)cc1OC,-11%,.,.,-29%,?,.,.,.
C[S+](=O)([O-])NC1CCN(c2nccc(Nc3ccccc3F)n2)CC1,i,.,.,?,?,.,.,.
Cc1ccc(-n2ncc3c(N4CCC(Cc5ccccc5)CC4)ncnc32)cc1C,.,.,.,.,.,13%,9%,-1%
Cc1cccc(NC(=O)c2c(N)sc3c2CCC(C)C3)c1 (stereo not drawn),.,.,.,.,.,8%,7%,?
CNC(=O)c1cc(C)nc2onc(C3CCN(C(=O)C4CCCC4)C3)c12 (stereo not drawn),.,.,.,-10%,-29%,.,.,.
CCOc1cc(=O)n2c(c1C(=O)Nc1ccc(Cl)c(F)c1)CCCC2,-3%,-6%,i,?,?,.,.,.
CC(C)(C)c1nnc2ccc(C(=O)NCCc3ccc(Cl)cc3)cn12,-5%,.,.,-6%,-20%,.,.,.
COC(=O)NC1CCN(c2nccc(Nc3ccccc3F)n2)CC1,i,.,.,?,?,.,.,.
O=C(NCCc1ccc(Cl)cc1)c1nc2sccn2c1-c1cccc(C(F)(F)F)c1,3%,.,.,?,?,.,.,.
Cc1cc(S(=O)(=O)N2CCC(n3cnnc3C)CC2)ccc1F,4%,-2%,i,-3%,i,.,.,.
CCN(CC)CCOc1ccc(-c2nc3cc(Cl)ccc3s2)cc1,.,.,.,.,.,21%[65.7 µM],13%[65.7 µM],?
O=C(NCCc1ccccc1F)c1nc2sccn2c1-c1ccncc1,i,.,.,?,?,.,.,.
SMILES,GPT2 inhibitor,hNpr1 antagonist,FLuc inh-1,HEK cytotox,3T3 cytotox,FLuc SDR no ATP,FLuc SDR ATP,FLuc inh-2
CC(C)(C)CCN1CC(Oc2cccc(C(=O)N3CCCC3)c2)C1,-9%,16%,i,-4%,2%,.,.,.
CCc1ccccc1NC(=O)c1cc2c(=O)[nH]c(C)cn2n1,3%,-5%,13µM*,-3%,i,17%,13%,?
O=C(c1ccc2oc(-c3ccncc3)nc2c1)N1CCOCC1,i,.,.,-15%,?,.,.,.
c1ccc(-c2noc(-c3ccc(OC4CNC4)cc3)n2)cc1,i,8.9µM*,0.71µM*,25µM*,22µM*,?,?,2.8µM*
Cc1cccc(-n2ncc3c(N4CCCCCC4)ncnc32)c1,.,.,.,.,.,5µM*,?,0.88µM*
CN(Cc1ccccc1)C(=O)CN1C(=O)COc2ccc(C(=O)COc3cccc(F)c3)cc21,i,1%,i,?,-20%,.,.,.
CCNC(=O)N[C@@H]1C=C[C@@H](c2c(C)nn(-c3ccc(C(C)C)cc3)c2C)C1,0%[88.5 µM],7.1µM*,0.5µM*,20µM*,28µM*,?,?,2.9µM*
Cc1cccc(-n2nc(C)c(CCC(=O)N3CCOCC3)c2Oc2ccc(F)cc2F)c1,-27%,-18%,i,?,?,.,.,.
Cc1ccc(C(=O)O)cc1Nc1nc2ccccc2n2nnnc12,.,.,.,.,.,13%,11%,?
COc1cccc(CN2CCNc3cc(Nc4ccccc4)ncc3C2)c1,-2%[88.5 µM],-18%[70.6 µM],5.6µM*,40µM*,40µM*,21%[49.3 µM],15%[49.3 µM],?
CC(C)(C)CC(=O)N1CCN(c2nc(-c3ccccc3)nc3c2CCC3)CC1,-6%,-1%,i,0%,5%,.,.,.

# Assay outcomes as filed in PubChem.
